Screening results (PubChem BioAssay)
Only some compounds are listed: those with a hit (about 12% of all), similar ones and a draw of the others.
BAZ2B inh: qHTS Assay for Inhibitors of BAZ2B; Bromodomain adjacent to zinc finger domain protein 2B (Homo sapiens), Q9UIF8; AlphaScreen BAZ2B-H3K14Ac peptide displacement; Potency, µM (titrated, usually from 114 µM), for inactives: top-dose activity change, negative = inhibition, actives largely listed as inhibitors; hit rate 4.4% among 360,000; AID 504333, 2011; also: % is scaled to controls: 0 for no effect and ±100 for the full control effect; nearly all actives have a fitted effect of over 60% in size
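BAZ2B 50 nM plus b-H3(5-23)K14Ac 50 nM, PBS pH 7.4/0.01% Tween-20, 30 min RT; compound added (max 110 uM), 30 min RT; streptavidin donor/Ni-chelate acceptor beads 10 ug/mL final, 20 min dark; AlphaScreen read.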
Sfp inh: qHTS Assay for Inhibitors of Bacillus subtilis Sfp phosphopantetheinyl transferase (PPTase); 4'-phosphopantetheinyl transferase ffp (Bacillus subtilis), Q9F4F7; Biochemical Sfp PPTase activity, qHTS; Potency, µM, without a hit: largest response in the series, negative = inhibition, most hits filed as inhibitors; hit rate 3.5% among 310,000;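 also: the enzyme is Sfp with the accession as filed and its product quenches rhodamine fluorescence; 0% = enzyme reaction without inhibitor and -100% = no enzyme wells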
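Reaction rates are the 30-min fluorescence difference (ex 525, em 598 nm) in wells containing 15 nM Sfp, 5 uM rhodamine-CoA and 12.5 uM BHQ-2-YbbR at pH 7.6 with 10 mM MgCl2.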
HP1b chromo inh: HTS for Inhibitors of HP1-beta Chromodomain Interactions with Methylated Histone Tails. AID 540317, 2011. Chromobox protein homolog 1 (Homo sapiens), P83916. Potency, µM (titrated, usually from 114 µM), without a hit: at the top dose activity change, negative = inhibition, most hits filed as inhibitors. AlphaScreen HP1-beta / biotin-H3K9me3 peptide binding. hit rate 0.56% among 390,000; also: nearly all actives have a fitted effect of over 70% in size
Target sequence (P83916 whole entry, looked up): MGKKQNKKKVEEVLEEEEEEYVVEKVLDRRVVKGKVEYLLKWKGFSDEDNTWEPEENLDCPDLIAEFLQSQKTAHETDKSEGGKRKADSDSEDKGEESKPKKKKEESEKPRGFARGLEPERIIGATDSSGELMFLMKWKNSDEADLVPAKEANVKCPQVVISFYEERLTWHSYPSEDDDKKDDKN
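HP1-beta protein (50 nM final) preincubated 30 min at room temperature with biotinylated H3(1-18)K9me3 peptide (50 nM) in PBS pH 7.4, 0.01% Tween-20, then compound added for 30 min. AlphaScreen streptavidin donor/nickel chelate acceptor beads (10 ug/mL final), 30 min dark, luminescence read.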
JMJD2A Tudor inh: qHTS Assay for Inhibitors of JMJD2A-Tudor Domain | Lysine-specific demethylase 4A (Homo sapiens), O75164 | AlphaScreen JMJD2A-Tudor / H3K4me3 peptide binding | Potency, µM (series often up to 114 µM), inactives show top-dose activity change, negative = inhibition, hits mostly inhibitors | hit rate 4.4% among 390,000 | AID 504339, 2011; also: % is scaled to controls: 0 for no effect and ±100 for the full control effect; nearly all actives have a fitted effect of over 50% in size
G9a inh: qHTS Assay for Inhibitors of Histone Lysine Methyltransferase G9a; G9a H3K9 monomethylation, AlphaScreen, 2 h; Histone-lysine N-methyltransferase EHMT2 (Homo sapiens), Q96KQ7; hit rate 8.8% among 350,000; Potency, µM (top dose mostly 102 µM), for inactives: at the highest dose activity, negative = inhibition, most hits filed as inhibitors; also: % is scaled to controls: 0 for no effect and ±100 for the full control effect; nearly all actives have a fitted effect of over 75% in size
Target sequence (Q96KQ7 913-1193 limits assumed): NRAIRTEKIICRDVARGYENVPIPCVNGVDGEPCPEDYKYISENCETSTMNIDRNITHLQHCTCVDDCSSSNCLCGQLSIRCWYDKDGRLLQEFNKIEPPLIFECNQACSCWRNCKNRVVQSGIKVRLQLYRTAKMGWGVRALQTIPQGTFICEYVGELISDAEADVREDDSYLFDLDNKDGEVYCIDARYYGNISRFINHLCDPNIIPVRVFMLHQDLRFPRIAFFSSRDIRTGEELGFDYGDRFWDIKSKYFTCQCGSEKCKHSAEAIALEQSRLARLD
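Step 1: enzyme (final 20 nM) with compound, 15 min RT. Step 2: substrate peptide 500 nM and SAM 20 uM, 2 h RT. Step 3: anti-H3K9me1 antibody and AlphaScreen beads, 10 min, then plate read.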
The depositor's hits bear a star; ? = inconclusive; . = no result given; ! = a repeat was not active; [ ] = another dose, or the depositor's remark. Calls follow the shape of the dose curve; as a rule, active = well fitted curve in the direction sought with a large enough effect; inconclusive = small, poorly fitted or top-dose-only effect, or another doubt; inactive = no such curve, though single readings can be large; an effect the other way counts as inactive or inconclusive. Potency is read from the fitted curve at half-maximal effect.

SMILES	BAZ2B inh	Sfp inh	HP1b chromo inh	JMJD2A Tudor inh	G9a inh
O=C(NCCc1ccccc1)c1ccc2nc(-c3ccco3)c(-c3ccco3)nc2c1	10µM*	25µM*	?	56µM*	1.4µM*
COc1ccc(-c2nc(CSCC(=O)N3CCN(c4cccc(C)c4)C(C)C3)c(C)o2)cc1OC (centres undefined)	45µM*	-28%	-24%	56µM*	45µM*
COC(=O)[C@@]1(Cc2ccc(F)cc2)[C@H]2c3cc(C(=O)N4CCCC4)n(Cc4ccc(C)o4)c3C[C@H]2CN1C(=O)c1ccccc1	.	40µM*	.	.	.
Cc1ccc(C(=O)N/N=C/c2nc3ccccc3n2C)cc1	?	-26%	47%	63µM*	33%[12.7 µM]
COc1cccc(/C=C2\SC(N3CCCC(C)C3)=NC2=O)c1OC (centres undefined)	-17%	-10%	21%	-7%	71µM*
COc1ccc(C2Nc3ccccc3C(=O)N2NS(=O)(=O)c2ccc(C)cc2)c(OC)c1 (centres undefined)	10%	17%	-4%	-13%	-2%
Cc1ccc(OC(=O)CN2C(=O)c3ccccc3C2=O)cc1C	16%	5%	16%	-6%	21%
Fc1ccc(C2c3cccn3CCN2C(=S)Nc2cccc(Br)c2)cc1 (centres undefined)	-33%	6%	5%	-20%	71µM*
O=C(O)CC(NC(=O)C1CCCCC1)c1cc([N+](=O)[O-])ccc1Cl (centres undefined)	-7%	18%	39%	-4%	-2%
COc1ccc(CCNC(=O)CCNC(=O)c2ccc(Br)cc2)cc1OC	9%	6%	10%	-14%	-8%
Cc1nn(CCc2n[nH]c(=S)n2C2CCCCC2)c(C)c1Br	-7%[57.1 µM]	-13%	35%	79µM*	2.5µM*
Cc1cc(C(=O)NCc2ccc(S(N)(=O)=O)cc2)c(C)o1	?	3%	-7%	-17%	-3%[59 µM]
Cc1cc2ccccn2c1C(=O)c1ccc(NN)c([N+](=O)[O-])c1	18µM*	-28%	32µM*	40µM*	10µM*
C[C@@]12CCc3occc3[C@H]1CC[C@]13CC(=O)[C@@H](CC[C@H]12)C3	.	-18%	.	.	.
CC(=O)N1CCN(S(=O)(=O)c2cccc(C(=O)Nc3ccc(C)cn3)c2)CC1	-1%	8%	35%	0%	.
COc1ccc(C2=C(Nc3ccc(C)c(C)c3)c3ccccc3C2=O)cc1	-32%	.	?	?	?
CCCOc1ccc(-c2cccc(NS(=O)(=O)c3cc(OC)ccc3OC)c2)nn1	-4%	.	-24%[57 µM]	-24%	7.9µM*
Cc1ccccc1CN1CCN(C(=O)c2cc(-c3ccncc3)nc3ccccc23)CC1	?	?	-13%	?	35µM*
Cc1nn(-c2ccccc2)c2c1C(c1ccncc1)C(C#N)=C(N)O2 (centres undefined)	-8%	?	8%	-20%	16µM*
O=C(Nc1ccc(N2CCOCC2)cc1)c1cc2c(s1)CCCC2	40µM*	5%	0%	?	40µM*
O=C(NC(=S)N1CCCCC1)c1cccs1	-37%	-15%	-8%	-19%	?
O=Cc1nc(-c2ccccc2Cl)n2ccccc12	-6%	7%	12%	-7%	1%[59 µM]
O=C(O)C1C2CCC(C2)C1C(=O)N1CCCC1 (centres undefined)	-14%	45µM*	44%	-3%	-12%
CCOc1ccc(NC(=O)CN(C)C(=O)CN2C(=O)NC3(CCCC3)C2=O)cc1OCC	-6%	.	-11%	-14%	56µM*
Cc1cccc(N2CCN(C(=O)c3cc(C)oc3C)CC2C)c1 (centres undefined)	?	-1%	-5%	-26%	-7%[59 µM]
CCOC(=O)[C@@H]1[C@H]2COc3ccc(Br)cc3[C@@H]2N2C(=O)N(c3ccc(OC)cc3)C(=O)[C@@]12C	.	.	35%	-17%	.
